{
  "source": "paper PMC7819943",
  "about": "“Rice protein-binding microarrays: a tool to detect cis-acting elements near promoter regions in rice”",
  "note": "The full ranking holds about 35,000 sequences; the median of “fluorescence intensity (a.u.)” is about 10,000, and the highest 2% start at about 52,000. Only a selection was taken, and the highest values are over-represented in it overall.",
  "data": [
    {"molecular_target": "T1, OsWOX13 (Oryza sativa, UniProt Q5QMM3 1-267)", "T1 sequence": "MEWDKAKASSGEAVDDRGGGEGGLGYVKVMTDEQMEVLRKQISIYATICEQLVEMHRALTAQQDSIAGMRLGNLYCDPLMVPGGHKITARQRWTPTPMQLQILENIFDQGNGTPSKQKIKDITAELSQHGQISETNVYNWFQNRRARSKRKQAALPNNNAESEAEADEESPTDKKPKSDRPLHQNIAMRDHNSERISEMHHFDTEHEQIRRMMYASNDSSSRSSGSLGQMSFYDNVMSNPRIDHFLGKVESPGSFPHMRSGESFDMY", "assay": "protein-binding microarray (RPBM); PBS, 2% BSA, 51.3 ng/ul salmon testes DNA, 50 uM zinc acetate, 200 nM TF, 25 C, 1 h; high values mean tight binding", "details": "protein: recombinant; tags: N-terminal polyhistidine and DsRed monomer fusion (pET32a); label: CyDye5-dUTP incorporated in the synthesized complementary strand; 3' TTTTT single-stranded linker to array surface; dsDNA, one strand shown", "summary_of_the_method": "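Transcription factors were made in E. coli BL21-CodonPlus as N-terminal fusions to a polyhistidine tag and DsRed, then purified on Ni–NTA. After primer extension with Cy5-dUTP and blocking with 2% BSA, a custom Agilent array was exposed for 1 h at 25 °C to 200 nM protein in PBS, 2% BSA, salmon testes DNA and 50 µM zinc acetate. Washed arrays were scanned on an Axon 4000B, and the binding signal is per-feature fluorescence intensity in arbitrary units.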", "values": [
      {"sequence": "CAAATTAACTGGAAATTTTGAAGCATCCATGTTCTGTGAGCGGAGTCACCTAGTGCAG", "binding signal": "46600 fluorescence intensity (a.u.)"},
      {"sequence": "TTATCAATCTACATCGTTATAATTTAGTTCCACCGTAATTCGGAGTCACCTAGTGCAG", "binding signal": "19800 fluorescence intensity (a.u.)"},
      {"sequence": "TCCACAGATTGAGGAATCCGAGCAACAAATATCCTAGTAGCGGAGTCACCTAGTGCAG", "binding signal": "11900 fluorescence intensity (a.u.)"},
      {"sequence": "CTTACGTGTAAATTGAAATTACATTGTAATTTACATTTGACGGAGTCACCTAGTGCAG", "binding signal": "34200 fluorescence intensity (a.u.)"},
      {"sequence": "AAACTTTAATTTATCAACCATAAAAGAAACAATTAGAAGGCGGAGTCACCTAGTGCAG", "binding signal": "6940 fluorescence intensity (a.u.)"},
      {"sequence": "TTTTAGTAAATTAATAAATATTTATTTTGTTATTTAATACCGGAGTCACCTAGTGCAG", "binding signal": "13200 fluorescence intensity (a.u.)"},
      {"sequence": "TAGTTAATTGTGCCAAACAAAATTCAAAATTAAGACATCTCGGAGTCACCTAGTGCAG", "binding signal": "33000 fluorescence intensity (a.u.)"},
      {"sequence": "CTGATTAGTGATTTATTTAATTTGAGGAATCATTTTGGCACGGAGTCACCTAGTGCAG", "binding signal": "64900 fluorescence intensity (a.u.)"},
      {"sequence": "TCAAATAATTTCGGTCAGAAATTTCCGAAATTTTGGTAATCGGAGTCACCTAGTGCAG", "binding signal": "7080 fluorescence intensity (a.u.)"},
      {"sequence": "TGGGATTGGGAAATAAATGAAGGGTTAGGATTAAATGGAACGGAGTCACCTAGTGCAG", "binding signal": "24100 fluorescence intensity (a.u.)"},
      {"sequence": "CCTTAATTTTCAGTGTTAGTAATTTTCATTAACTAATTCTCGGAGTCACCTAGTGCAG", "binding signal": "16200 fluorescence intensity (a.u.)"},
      {"sequence": "CTCAGATTTGATCAGTGGTAATTTCTCATGTAATCTCATTCGGAGTCACCTAGTGCAG", "binding signal": "10500 fluorescence intensity (a.u.)"},
      {"sequence": "GATGAAGATTGATATTACCTGCGGCCGCCGGCGCCGCTGTCGGAGTCACCTAGTGCAG", "binding signal": "7110 fluorescence intensity (a.u.)"},
      {"sequence": "CAATGGTAAATTTATCCAGTCCAAAGTGAAAATATATGGTCGGAGTCACCTAGTGCAG", "binding signal": "3960 fluorescence intensity (a.u.)"},
      {"sequence": "ACTATGCCAATTAAAATAAATCAATACAATAGGTATGATTCGGAGTCACCTAGTGCAG", "binding signal": "9790 fluorescence intensity (a.u.)"},
      {"sequence": "AGTCGAGTCAACTTAATTAACTTAACTTCAACCGTCGCTACGGAGTCACCTAGTGCAG", "binding signal": "5940 fluorescence intensity (a.u.)"},
      {"sequence": "GATTGATTTGATTGATTGCTTGATTGGTTAATTGGTTGATCGGAGTCACCTAGTGCAG", "binding signal": "51600 fluorescence intensity (a.u.)"},
      {"sequence": "TTTCAGTTATTTCCTAATTATATTTCTATATGGACTTAGTCGGAGTCACCTAGTGCAG", "binding signal": "9980 fluorescence intensity (a.u.)"},
      {"sequence": "CCATTAAATGCACAATGACACAATTTGAGGATCAGTTTAGCGGAGTCACCTAGTGCAG", "binding signal": "3340 fluorescence intensity (a.u.)"},
      {"sequence": "GGCGTATTTCCCAATCATTGTGCGGTCCAAAACCATCGCCCGGAGTCACCTAGTGCAG", "binding signal": "10000 fluorescence intensity (a.u.)"},
      {"sequence": "GTTAATTAATTAGTTAGTACTAGCAAACATTGGCTAAAGTCGGAGTCACCTAGTGCAG", "binding signal": "55900 fluorescence intensity (a.u.)"},
      {"sequence": "ATGGGCCACGGGCCCACGGACCATACGCATAGGATTCAACCGGAGTCACCTAGTGCAG", "binding signal": "59500 fluorescence intensity (a.u.)"},
      {"sequence": "GATAATGGTAGTGATTGGTTGAGGCTTGAGAGTAGATGTACGGAGTCACCTAGTGCAG", "binding signal": "30600 fluorescence intensity (a.u.)"}
    ]}
  ]
}
